In the library only some 5.9% were active in any assay of this set; here they are far more common.
HSP90 inh: inhibitors of HSP90 luciferase refolding in rabbit reticulocyte lysate; luciferase refolding luminescence, 3 h; inhibition, % at 5.6 µM; 0.91% of 290,000 active; AID 1789;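 active = inhibition above the screen-wide mean plus 3 SD, computed separately per campaign, cut at about 16% in these data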;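 note: 0% = DMSO wells and 100% = 60 µM geldanamycin wells; inhibitors lower the luminescence because luciferase stays unfolded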
DAX1 inh: NR0B1 (DAX1) inhibition | inhibition, % at 6.75 µM | HEK293 Gal4-DAX1 luciferase reporter, luminescence | 0.99% of 340,000 active;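 active = inhibition above the mean over all tested compounds plus 3 SD, cut at about 4.2% in these data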;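 note: 0% = DAX1-transfected cells with DMSO and 100% = empty-vector control cells with DMSO; inhibition shows as a rise in luminescence from relieved DAX1 repression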
HSF1 activator: increases HSF-1 driven luciferase reporter signal; NIH3T3-HGL HSF-1 luciferase reporter, MG132, 8 h; 100% = twice DMSO control signal; activation, % at 9 µM; 1.7% of 300,000 active;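 active = mean replicate activation of at least 50% with a set share of replicates each reaching 50%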;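 note: 0% = median of the neutral control wells and 100% = twice that signal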
FXN GAA850 act: increases GAA850 frataxin promoter reporter activity; HEK293 lucGAA850 FXN promoter luciferase reporter, 24 h; percent of 10 µM SAHA response; activation, % at 6 µM; 0.56% of 360,000 active;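 active = activation above the average of all compounds screened plus 3 SD, cutoff fixed separately per campaign, cut at about 7.5% in these data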;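 note: 0% = DMSO wells and 100% = 10 µM SAHA wells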
AHR activator: activators of human aryl hydrocarbon receptor | P35869 | AHR-responsive luciferase reporter cells, luminescence | activation, % at 5 µM | 2.5% of 320,000 active; in the data active = activation above about 47%;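 note: 0% = vehicle wells and 100% = reference agonist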
HSF1 inhib: HSF1 inhibition. NIH3T3-HGL HSE-luciferase, MG132-induced, luminescence 8 h; stronger effect = lower value. activity change, negative = inhibition, % at 7.5 µM (by protocol). 0.77% of 300,000 active;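 active = more than half of replicate wells show activity change below -50%, luminescence cut by over half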;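 note: luciferase reports HSF-1 transcriptional activity via heat shock element; 0% = median of DMSO wells and -100% = zero luminescence signal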
AHR act cf: human AHR activation, confirmation; AID 2845; shares compounds with AHR activator; activation, % at 9 µM; 87% of 2,300 active; human cells, AHR-responsive luciferase reporter, luminescence; in the data active = activation above about 49%;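 note: HepG2 hepatoma cells carrying a DRE-driven firefly luciferase reporter; 0% = vehicle wells and 100% = reference agonist wells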
PXR act counter: counter-screen for AHR activators: human PXR activators. shares compounds with AHR activator. cell-based PXR reporter, luciferase luminescence. activation, % at 11.6 µM. 88% of 2,300 active; in the data active = activation above about 11%;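 note: human hepatoma DPX-2 cells expressing full-length human PXR; 0% = DMSO and 100% = reference agonist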
Target sequence (O75469 whole entry, looked up): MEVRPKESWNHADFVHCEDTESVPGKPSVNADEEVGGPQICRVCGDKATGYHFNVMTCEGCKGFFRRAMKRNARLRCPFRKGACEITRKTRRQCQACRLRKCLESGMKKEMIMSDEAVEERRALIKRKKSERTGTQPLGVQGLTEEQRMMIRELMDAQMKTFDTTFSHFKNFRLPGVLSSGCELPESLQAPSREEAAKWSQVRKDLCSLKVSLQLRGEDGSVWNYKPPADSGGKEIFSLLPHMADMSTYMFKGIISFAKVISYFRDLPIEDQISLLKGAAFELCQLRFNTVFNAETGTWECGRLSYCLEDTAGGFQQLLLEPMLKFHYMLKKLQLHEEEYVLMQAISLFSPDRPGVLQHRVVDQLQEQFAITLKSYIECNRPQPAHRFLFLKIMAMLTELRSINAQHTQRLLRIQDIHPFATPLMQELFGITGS
* hit, by the source's call.

For CCCCC(=O)Nc1nn(CC)c2nc3c(C)cccc3cc12 the results were HSP90 inh -7.9, DAX1 inh -0.8, HSF1 activator 6.9, FXN GAA850 act 0.7, AHR activator 19.1 and HSF1 inhib 6.6.
Screening Cc1[nH]n(C(N)=S)c(=O)c1N=Nc1cccc(Cl)c1 returned HSP90 inh 11.2, DAX1 inh 2.9, HSF1 activator 29.5, FXN GAA850 act 2.3, AHR activator 114.2*, HSF1 inhib 25.1, AHR act cf 114.6* and PXR act counter 12.6*.
For COc1ccc(Cl)cc1Nc1nc(N)c2ccccc2n1 the results were HSP90 inh -3.7, DAX1 inh 0.5, HSF1 activator 18.7, FXN GAA850 act 0.9, AHR activator 105.0*, HSF1 inhib 17.8, AHR act cf 115.1* and PXR act counter 13.7*.
O=C(N/N=C/c1c[nH]c2ccccc12)c1cc(-c2cccc3ccccc23)n[nH]1 was read as HSP90 inh 1.1, DAX1 inh 1.6, HSF1 activator 29.8, FXN GAA850 act -2.5, AHR activator 91.8*, HSF1 inhib -1.0, AHR act cf 18.1 and PXR act counter 5.5.
COc1ccc(N2C(=O)C3CCCN3C2c2cccc(F)c2)cc1Cl (stereo not given) was read as HSP90 inh 0.8, DAX1 inh 0.2, HSF1 activator 9.2, FXN GAA850 act 3.6, AHR activator 0.3 and HSF1 inhib -2.6.
`O=C(CCCl)Nc1nc2c(s1)CCc1ccccc1-2` gave HSP90 inh -2.0, DAX1 inh -3.1, HSF1 activator 175.1*, FXN GAA850 act -2.7, AHR activator 99.4*, HSF1 inhib 145.7, AHR act cf 111.9* and PXR act counter 30.7*.
For Fc1ccccc1CSc1nc2ncc(Br)cc2[nH]1 the results were HSP90 inh -3.4, DAX1 inh 0.2, HSF1 activator 18.6, FXN GAA850 act 2.1, AHR activator 104.5*, HSF1 inhib 20.0, AHR act cf 70.6* and PXR act counter 99.8*.
Screening Cc1ccc(NC(=S)NC(=O)C2CC2)cc1Cl returned HSP90 inh 2.7, DAX1 inh 0.7 and FXN GAA850 act 2.4.
`NC1=NC(=Nc2cccc(S(N)(=O)=O)c2)c2ccccc21` gave HSP90 inh 0.6, DAX1 inh 0.1, HSF1 activator -10.2, FXN GAA850 act 0.6, AHR activator 1.9 and HSF1 inhib -7.1.
For N#C/C(=C\c1ccc(-c2ccc(F)cc2)o1)C(=O)Nc1nc(-c2cccs2)cs1 the results were HSP90 inh 3.6, DAX1 inh -1.0, HSF1 activator -14.1, FXN GAA850 act 1.6, AHR activator 141.7*, HSF1 inhib -3.9, AHR act cf 57.5* and PXR act counter 22.0*.
For Cn1c2ccc(F)cc2c2nc3ccccc3nc21 the results were HSP90 inh -2.4, DAX1 inh 1.5, HSF1 activator 0.3, FXN GAA850 act 7.5, AHR activator 42.8 and HSF1 inhib 2.3.
For COc1ccccc1/C=C/c1nc(C#N)c(N(C)C)o1 the results were HSP90 inh -1.8, DAX1 inh 4.1, HSF1 activator 25.8, FXN GAA850 act 4.7, AHR activator 39.6 and HSF1 inhib 33.8.
`O=C(Nc1c(-c2ccccc2)nc2ccccn12)c1ccccc1` gave HSP90 inh -2.4, DAX1 inh -1.5, HSF1 activator 6.1, FXN GAA850 act -0.4, AHR activator 3.4 and HSF1 inhib 1.2.
Screening CN(Cc1ccccc1)C(=O)c1ccc(NC(=O)Cc2ccc(NC(=O)C3CCCN(C(=O)CCc4ccccc4)C3)cc2)cc1 (stereo not given) returned DAX1 inh -4.4 and FXN GAA850 act -4.8.
`C=C(C)C(=O)Nc1ccc2nn(-c3ccccc3O)nc2c1` gave DAX1 inh 2.2 and FXN GAA850 act 4.4.
`CC1CC1c1ccc(/C=C(\C#N)C(=O)Nc2ccc(Cl)cc2)o1` (stereo not given) gave HSP90 inh -1.7, DAX1 inh 1.4, HSF1 activator 48.1, FXN GAA850 act 4.5, AHR activator 89.8*, HSF1 inhib 8.5, AHR act cf 44.5 and PXR act counter 44.6*.
For C=CCc1c(C)nc(SC)nc1Nc1ccccc1 the results were HSP90 inh -2.4, DAX1 inh -0.9, HSF1 activator 12.5, FXN GAA850 act 4.0, AHR activator 104.4*, HSF1 inhib 1.4, AHR act cf 58.4* and PXR act counter 104.6*.
Screening CCOC(=O)c1sc(N/N=C/c2ccc(N(C)C)cc2)nc1C returned HSP90 inh -1.7, DAX1 inh 0.5, HSF1 activator 6.2, FXN GAA850 act 2.9, AHR activator 129.9*, HSF1 inhib -1.0, AHR act cf 85.5* and PXR act counter 10.6*.
Screening COCCn1c(SCC(=O)Nc2cccc(NC(C)=O)c2)nc2c([nH]c3ccccc32)c1=O returned HSP90 inh -3.4, DAX1 inh -0.7, HSF1 activator -20.8, FXN GAA850 act -2.5, AHR activator 107.9*, HSF1 inhib -4.5, AHR act cf 90.8* and PXR act counter 38.9*.
Screening CC(=O)c1ccc(S(=O)(=O)NC2CC2)cc1 returned HSP90 inh -3.7, DAX1 inh 2.1, HSF1 activator -1.8, FXN GAA850 act 0.2, AHR activator -2.0 and HSF1 inhib -1.0.
`CCOC(=O)C1CCN(Cc2ccc(OC)c(C)c2OC)CC1` gave HSP90 inh 0.3, DAX1 inh 0.4, HSF1 activator -0.6, FXN GAA850 act -1.5, AHR activator 0.4 and HSF1 inhib -11.2.
For Cc1cc(NC(=O)Nc2cc(Cl)ccc2C)no1 the results were HSP90 inh 2.5, DAX1 inh -0.2, HSF1 activator 24.5, FXN GAA850 act 0.3, AHR activator 35.1 and HSF1 inhib -4.1.
`C=CCCC(=O)Nc1nc(C)c(-c2csc(Nc3ccccc3OC)n2)s1` gave HSP90 inh 0.8, DAX1 inh -0.1, HSF1 activator -52.3, FXN GAA850 act -5.3, AHR activator 101.0*, HSF1 inhib -39.0, AHR act cf 64.8* and PXR act counter 30.6*.
Screening Cc1ccccc1-c1nc(-c2ccc(Br)o2)no1 returned HSP90 inh -1.5, DAX1 inh 3.9, HSF1 activator 41.1, FXN GAA850 act 4.3, AHR activator 102.0*, HSF1 inhib 9.9, AHR act cf 127.0* and PXR act counter 49.0*.

High-throughput results (PubChem)
